Measurements taken from PubChem BioAssay (NCI).
Values joined by “and” are separate entries in the source; they are usually repeats but may differ in a detail not shown here. Equal values may be shown once. Compounds without any hit were thinned out: in the full panel of roughly 79,000, 15% have a hit. Active and inactive are the calls of the source. Cut-off read from the data, not from the text of the source: active = growth inhibition above about 70%; inactive = the rest.

Tests used:
[1] = NCI Yeast Anticancer Drug Screen. Data for the rad50 strain (AID 155);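 note: 0% = growth of vehicle-only cultures of the same strain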; conditions: S. cerevisiae rad50 strain growth inhibition, stronger effect = higher value; at 50.0 µM unless noted
In short: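 A DNA repair-deficient yeast mutant serves as the test organism; compound-induced growth inhibition is calculated against vehicle-treated cells.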

[2] = NCI Yeast Anticancer Drug Screen. Data for the mec2-1 strain (AID 157); conditions: S. cerevisiae mec2-1 strain, stronger effect = higher value; at 50.0 µM unless noted
In short: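 Readout is yeast growth inhibition, normalised to vehicle-treated controls, in the mec2-1 strain exposed to compound.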

[3] = NCI Yeast Anticancer Drug Screen. Data for the sgs1 mgt1 strain (AID 161);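 note: 0% = growth of cultures given vehicle only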; conditions: S. cerevisiae sgs1 mgt1 strain, stronger effect = higher value; at 50.0 µM unless noted
In short: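 This yeast growth screen uses a strain with defined DNA-repair lesions; compound-treated growth is compared with vehicle-treated growth.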

[4] = NCI Yeast Anticancer Drug Screen. Data for the cln2 rad14 strain (AID 165);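 note: 0% = growth equal to vehicle treated cultures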; conditions: S. cerevisiae cln2 rad14 strain, stronger effect = higher value; at 50.0 µM unless noted
In short: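 Relative to vehicle controls, growth inhibition of compound-treated cln2 rad14 yeast was recorded.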

[5] = NCI Yeast Anticancer Drug Screen. Data for the mlh1 rad18 strain (AID 175); conditions: S. cerevisiae mlh1 rad18 strain growth inhibition, stronger effect = higher value; at 50.0 µM unless noted
In short: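 Test agents were incubated with a yeast strain of defined genotype (DNA damage repair defect). Inhibition of growth was derived by comparison with vehicle-exposed cultures.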

[6] = NCI Yeast Anticancer Drug Screen. Data for the bub3 strain (AID 167); conditions: S. cerevisiae bub3 mutant strain, stronger effect = higher value; at 50.0 µM unless noted
In short: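 Inhibition values come from growth of compound-treated mutant yeast normalised to vehicle-treated controls.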

Measured: growth inhibition

C=C1C(=O)OC2C3[C@@]4(C)O[C@H]4[C@H]4O[C@@]34[C@](C)(O)CC(OC(C)=O)[C@@H]12 (some centres not stated)
inactive: [1] -16.4% | [2] -30.6% | [3] -7.3% | [4] -7.45% | [5] -22.1%

COC(=O)[C@]1(C)CCCC2(C)C1CC[C@H]1C=C(C)[C@H]3CCC12C3 (some centres not stated)
inactive: [1] 14% | [2] 12.2% | [3] -25.1% | [4] 6.7% | [5] 15.7%

O=S(=O)(CCCl)c1ccc(Br)cc1
inactive: [1] 51.6% | [2] 44.6% | [3] 56.7% | [4] 18.8% | [5] 57.5%

CC(C)C(=O)Nc1ccc(S(=O)(=O)Nc2ccc(N)cc2O)cc1
inactive: [1] -6.8% | [2] 6.6% | [3] 25.1% | [4] 1.25% | [5] -0.75%

CN(C)C(=NN=C(N(C)C)N(C)C)N(C)C
inactive: [1] 12.2% | [2] -4.2% | [3] 0.05% | [4] -39% | [5] 1.5%

CCCSCCC(NC(=O)c1ccccc1)C(=O)O (configuration not stated)
inactive: [1] -14.6% | [2] -10% | [3] -10.1% | [4] -12.9% | [5] -26.4%

COc1cc(C(CC(=O)O)C(=O)O)c([N+](=O)[O-])cc1OC (configuration not stated)
inactive: [1] -23.2% | [2] 1.1% | [3] 2.2% | [4] 0% | [6] 24.5% | [5] 7.4%

O=C(CS(=O)(=O)c1ccccc1)c1ccccc1
inactive: [1] -14.4% and 14.6% | [2] -18.9% and 13.1% | [3] -6.05% and 12.6% | [4] 8.75% and 1.5% | [5] -29.9% and 28.3%

O=Nc1c(S(=O)(=O)O)cc2cc(S(=O)(=O)O)ccc2c1O
inactive: [1] 41.9% | [2] 0.55% | [3] 45.2% | [4] 22.4% | [5] 30.4%

CN(Cc1ccccc1Cl)C(=S)NC1CCCCC1
inactive: [1] 62% | [4] 34.8%
active: [2] 88.8% | [3] 86% | [5] 85.5%

CC(NCCN1CCOCC1)c1ccc2ccccc2c1 (configuration not stated)
inactive: [1] 40.7% | [2] 15.4% | [3] 41.5% | [4] 23.9% | [5] 42.6%

O=C(NCc1ccco1)Nc1ccccc1C(F)(F)F
inactive: [1] 2.3% | [2] 0.2% | [3] 18.5% | [4] 19.6% | [5] 17.1%

COc1cc(/C=N/NC(=O)c2ccccc2NC(=O)c2ccccc2)ccc1O
inactive: [1] 2.05% | [2] -13% | [3] 20.1% | [4] -32.5% | [6] 37.7% | [5] 30.9%

CC(=O)OC[C@H](O)[C@@]1(O)CC[C@H]2[C@@H]3CCC4=CC(=O)C=C[C@]4(C)[C@H]3[C@@H](O)C[C@@]21C
inactive: [1] 33.2% | [2] 14.9% | [3] 23.9% | [4] 1.15% | [5] 27%

Cc1ccc2oc3c(ccc(=O)n3C)c(=O)c2c1
inactive: [1] 28.6% | [2] 7.1% | [3] -17.6% | [4] -22.1% | [5] -59.3%

O=C1Oc2ccccc2C(=O)/C1=C/N1C(=O)N/C(=C\c2cccc(O)c2)C1=O
inactive: [1] 21.9% | [2] 19.9% | [3] 37.6% | [4] 45.5% | [5] -7.5%

CC(C)c1ccc(/C(C(=O)O)=C(\O)C(=O)O)cc1
inactive: [1] -14.4% | [2] -7.25% | [3] -15.4% | [4] 29.9% | [5] -7.45%

O=C(Nc1ccc2ccccc2c1)c1ccccc1Cl
inactive: [1] 1.65% | [2] -4.4% | [3] 21.9% | [4] -7.15% | [5] 32.3%

C#CC(O)C1OC(C)(C)OC1C1COC(C)(C)O1 (configuration not stated)
inactive: [1] 4.15% | [2] 6.5% | [3] 13.2% | [4] -4.4% | [5] -5.65%

O=C1CSC(c2c[nH]c3ccccc23)N1c1ccc(Cl)cc1 (configuration not stated)
inactive: [1] -33.9% | [2] -25.5% | [3] -46.2% | [4] -3.55% | [5] -30.4%

C[C@]12CCC(=O)C=C1CC[C@@H]1[C@@H]2C(=O)C[C@]2(C)/C(=C\C(=O)O)CC[C@@H]12
inactive: [1] -1% | [2] -19.1% | [3] 5.7% | [4] -48.1% | [5] 2.55%

Clc1nc2n(c1/C=C/c1cccs1)CCS2
inactive: [1] 28.4% | [2] 23.2% | [3] 56.4% | [6] 20.6% | [5] 59.5%

COc1ccc2oc(=N)c(C(=O)Nc3ccccc3)cc2c1
inactive: [1] 24.2% | [2] 20.1% | [3] -10.5% | [6] -4.85% | [5] -38.4%

O=S1(=O)OCCOS(=O)(=O)C1Cc1nc2ccccc2[nH]1
inactive: [1] 3.25% | [2] 15.8% | [3] 1.25% | [6] -0.05% | [5] 37.1%

Cc1ccc(Cl)cc1NC(=O)c1ccccc1
inactive: [1] 3.45% | [2] -1.25% | [3] -8.5% | [6] -18.1% | [5] 14.8%

NC(N)=N/N=C(\c1ccc(C(F)(F)F)cc1)c1ccc(Cl)c(Cl)c1
active: [1] 99.5% | [2] 99.5% | [3] 99.7% | [6] 99.3% | [5] 99.7%

CC(O)C(O)CC(/C=N/NC(=O)c1ccccc1)=N/NC(=O)c1ccccc1 (configuration not stated)
inactive: [1] 3.55% | [2] 4.25% | [3] -14.6% | [6] -0.75% | [5] 2.8%

O=C(NCCCl)NC1CCCCCC1
inactive: [1] -10.8% | [2] -3.6% | [3] -16% | [6] -3.05% | [5] 2.05%

Cc1ccc(-c2c(C#N)c(O)n(NS(=O)(=O)c3ccccc3)c(=O)c2C#N)cc1
inactive: [1] 4.45% | [2] 6.4% | [3] -30.4% | [6] -14.3% | [5] -11.7%

OCCCCCSc1ccccc1
inactive: [1] 17.4% | [2] 4.35% | [3] 7.95% | [6] -11.1% | [5] 7.3%

C/C=C/C(=O)Nc1cccc(OC(=O)NC(C)(C)C)c1
inactive: [1] 9.2% | [2] 13.1% | [3] 3.55% | [6] 18% | [5] 1.65%

NC(COC(=O)NCCCl)C(=O)O (configuration not stated)
inactive: [1] 12.7% | [2] -6.95% | [3] -0.35% | [6] 22.1% | [5] 18.6%

COc1ccc(-c2sc(C)nc2O)cc1
inactive: [1] 7.75% | [2] 2.35% | [3] 0.3% | [6] -15.5% | [5] 7.2%

COc1ccc(-n2c(CCC(=O)O)nc3c2C(=O)c2ccccc2C3=O)cc1
inactive: [1] 31.6% | [2] 17.6% | [3] 34% | [6] 14.7% | [5] 14.2%

O=C(NCN1CCOCC1)NC(=O)NCN1CCOCC1
inactive: [1] -10.6% | [2] 7.4% | [3] -7.6% | [6] 12.2% | [5] -3.95%

CC1(C)OCC2OC3(c4nc(C#N)c(N)o4)OC(C)(C)OC3C2O1 (configuration not stated)
inactive: [1] -18.8% | [2] -7.05% | [3] -48% | [6] -39.2% | [5] -75%

CCCCCCCCCCCCCCCCCCc1ccc(O)cc1O
inactive: [1] -2.05% | [2] -2.05% | [3] -15.9% | [6] 1.75% | [5] -5.2%

OCCc1ccc2ccccc2n1
inactive: [1] 6.05% | [2] 14.2% | [3] 10.7% | [6] -0.8% | [5] 3.5%
